Among all 5,500 compounds or so, about 2,000 (36%) were called active. Inconclusive results (about 18%) are left out. No stated cut-off is given here; in the data, active means normalized growth mostly below about 0.91 (no sharp cut-off); inconclusive means no clear call, values can overlap the other calls; inactive means mostly above about 0.92. The list shows a part of the results.
Assay: chemical genetic growth profiling, strain panel (AID 1159580);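 further: tested at 20 µM; growth read once vehicle control cultures reached saturation at 30 °C; 1 = growth at the plate median or of vehicle wells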
Conditions: growth OD

Measured: normalized growth

COc1cc2c(cc1/C=C/C(=O)c1cc(OC)c(OC)cc1OC)OCO2
inactive: S. cerevisiae deletion strains, locus YBR021W, strain FUR4, stronger effect = lower value 1.14 | S. cerevisiae deletion strains, locus YBR229C, strain ROT2, stronger effect = lower value 0.968 | S. cerevisiae deletion strains, locus YCL029C, strain bik1, stronger effect = lower value 1.02 | S. cerevisiae deletion strains, locus YDL035C, strain GPR1, stronger effect = lower value 1 | S. cerevisiae deletion strains, locus YDL074C, strain BRE1, stronger effect = lower value 1.05 | S. cerevisiae deletion strains, locus YDL101C, strain DUN1, stronger effect = lower value 0.994 | S. cerevisiae deletion strains, locus YDL134C, strain PPH21, stronger effect = lower value 1.01 | S. cerevisiae deletion strains, locus YDL185W, strain tfp1, stronger effect = lower value 1 | S. cerevisiae deletion strains, locus YDL192W, strain arf1, stronger effect = lower value 1.01 | S. cerevisiae deletion strains, locus YDR101C, strain arx1, stronger effect = lower value 0.998 | S. cerevisiae deletion strains, locus YDR150W, strain NUM1, stronger effect = lower value 1.02 | S. cerevisiae deletion strains, locus YDR162C, strain NBP2, stronger effect = lower value 0.974 | S. cerevisiae deletion strains, locus YDR318W, strain mcm21, stronger effect = lower value 1.01 | S. cerevisiae deletion strains, locus YDR388W, stronger effect = lower value 1.02 | S. cerevisiae deletion strains, locus YDR502C, strain sam2, stronger effect = lower value 1.02 | S. cerevisiae deletion strains, locus YEL061C, strain CIN8, stronger effect = lower value 1 | S. cerevisiae deletion strains, locus YER110C, stronger effect = lower value 1.02 | S. cerevisiae deletion strains, locus YER155C, strain BEM2, stronger effect = lower value 1.02 | S. cerevisiae deletion strains, locus YER167W, strain BCK2, stronger effect = lower value 1.03 | S. cerevisiae deletion strains, locus YGL078C, strain dbp3, stronger effect = lower value 0.997 | S. cerevisiae deletion strains, locus YGL086W, strain mad1, stronger effect = lower value 1.01 | S. cerevisiae deletion strains, locus YGL248W, strain PDE1, stronger effect = lower value 0.996 | S. cerevisiae deletion strains, locus YGR135W, strain pre9, stronger effect = lower value 1.01 | S. cerevisiae deletion strains, locus YGR229C, strain SMI1, stronger effect = lower value 1.01 | S. cerevisiae deletion strains, locus YGR252W, strain gcn5, stronger effect = lower value 1.08 | S. cerevisiae deletion strains, locus YHR030C, strain SLT2, stronger effect = lower value 1.02 | S. cerevisiae deletion strains, locus YHR079C, strain IRE1 (second series), stronger effect = lower value 1 | S. cerevisiae deletion strains, locus YHR094C, strain hxt1, stronger effect = lower value 1.01 | S. cerevisiae deletion strains, locus YHR129C, strain ARP1, stronger effect = lower value 1.02 | S. cerevisiae deletion strains, locus YHR200W, strain rpn10, stronger effect = lower value 1.02 | S. cerevisiae deletion strains, locus YIL066C, strain RNR3, stronger effect = lower value 1.01 | S. cerevisiae deletion strains, locus YIL073C, strain SPO22, stronger effect = lower value 1.06 | S. cerevisiae deletion strains, locus YIL125W, strain kgd1, stronger effect = lower value 1.03 | S. cerevisiae deletion strains, locus YIR030C, strain dcg1, stronger effect = lower value 1.01 | S. cerevisiae deletion strains, locus YJL095W, strain BCK1, stronger effect = lower value 1 | S. cerevisiae deletion strains, locus YJL134W, strain LCB3, stronger effect = lower value 1.01 | S. cerevisiae deletion strains, locus YJL168C, strain set2, stronger effect = lower value 1.01 | S. cerevisiae deletion strains, locus YJL187C, strain SWE1 (second series), stronger effect = lower value 1 | S. cerevisiae deletion strains, locus YJR043C, strain POL32, stronger effect = lower value 1.02 | S. cerevisiae deletion strains, locus YKL009W, strain mrt4, stronger effect = lower value 1.02 | S. cerevisiae deletion strains, locus YKL068W, stronger effect = lower value 1 | S. cerevisiae deletion strains, locus YKL085W, strain MDH1 (second series), stronger effect = lower value 1 | S. cerevisiae deletion strains, locus YKL085W, strain MDH1, stronger effect = lower value 1 | S. cerevisiae deletion strains, locus YKL190W, strain CNB1, stronger effect = lower value 0.994 | S. cerevisiae deletion strains, locus YKR001C, strain vps1, stronger effect = lower value 1.02 | S. cerevisiae deletion strains, locus YLR039C, strain RIC1, stronger effect = lower value 0.994 | S. cerevisiae deletion strains, locus YLR058C, strain SHM2, stronger effect = lower value 0.998 | S. cerevisiae deletion strains, locus YLR102C, strain apc9, stronger effect = lower value 1.02 | S. cerevisiae deletion strains, locus YLR262C, strain YPT6, stronger effect = lower value 1.01 | S. cerevisiae deletion strains, locus YLR268W, strain sec22, stronger effect = lower value 1.02 | S. cerevisiae deletion strains, locus YLR330W, strain CHS5, stronger effect = lower value 1.02 | S. cerevisiae deletion strains, locus YLR342W, strain FKS1 (second series), stronger effect = lower value 1.06 | S. cerevisiae deletion strains, locus YLR371W, strain rom2, stronger effect = lower value 1.02 | S. cerevisiae deletion strains, locus YLR418C, strain cdc73, stronger effect = lower value 1.04 | S. cerevisiae deletion strains, locus YML016C, strain PPZ1, stronger effect = lower value 1.01 | S. cerevisiae deletion strains, locus YML032C, strain rad52, stronger effect = lower value 1.02 | S. cerevisiae deletion strains, locus YML124C, strain tub3, stronger effect = lower value 0.995 | S. cerevisiae deletion strains, locus YMR078C, strain ctf18, stronger effect = lower value 1.03 | S. cerevisiae deletion strains, locus YMR223W, strain ubp8, stronger effect = lower value 1.01 | S. cerevisiae deletion strains, locus YMR263W, strain SAP30, stronger effect = lower value 1 | S. cerevisiae deletion strains, locus YMR307W, strain GAS1, stronger effect = lower value 1.21 | S. cerevisiae deletion strains, locus YNL067W, strain RPL9B, stronger effect = lower value 0.998 | S. cerevisiae deletion strains, locus YNL128W, strain TEP1, stronger effect = lower value 0.996 | S. cerevisiae deletion strains, locus YNL153C, strain GIM3, stronger effect = lower value 0.983 | S. cerevisiae deletion strains, locus YNL233W, strain BNI4, stronger effect = lower value 1.02 | S. cerevisiae deletion strains, locus YNL250W, strain rad50, stronger effect = lower value 1.01 | S. cerevisiae deletion strains, locus YNL271C, strain bni1, stronger effect = lower value 1.01 | S. cerevisiae deletion strains, locus YNL298W, strain CLA4, stronger effect = lower value 1.02 | S. cerevisiae deletion strains, locus YNL307C, strain MCK1, stronger effect = lower value 1.03 | S. cerevisiae deletion strains, locus YNL322C, strain KRE1, stronger effect = lower value 1.01 | S. cerevisiae deletion strains, locus YNR052C, strain pop2, stronger effect = lower value 1.01 | S. cerevisiae deletion strains, locus YOL006C, strain TOP1, stronger effect = lower value 1.27 | S. cerevisiae deletion strains, locus YOL012C, strain htz1 1.18 | S. cerevisiae deletion strains, locus YOL147C, strain pex11, stronger effect = lower value 1.01 | S. cerevisiae deletion strains, locus YOR061W, strain CKA2, stronger effect = lower value 0.975 | S. cerevisiae deletion strains, locus YOR069W, strain VPS5, stronger effect = lower value 1.01 | S. cerevisiae deletion strains, locus YOR136W, strain idh2, stronger effect = lower value 1.02 | S. cerevisiae deletion strains, locus YOR144C, strain elg1, stronger effect = lower value 1 | S. cerevisiae deletion strains, locus YOR184W, strain ser1, stronger effect = lower value 0.993 | S. cerevisiae deletion strains, locus YOR316C, strain cot1, stronger effect = lower value 1.04 | S. cerevisiae deletion strains, locus YPL055C, strain LGE1, stronger effect = lower value 1.05 | S. cerevisiae deletion strains, locus YPR119W, strain clb2, stronger effect = lower value 1.01 | S. cerevisiae deletion strains, locus YPR141C, strain kar3, stronger effect = lower value 1.01 | S. cerevisiae deletion strains, locus YPR163C, strain tif3, stronger effect = lower value 1.01 | S. cerevisiae deletion strains, locus YPR167C, strain met16, stronger effect = lower value 1.01 | S. cerevisiae deletion strains, strain wtn01, stronger effect = lower value 1.01 | S. cerevisiae strains, strain wild type, stronger effect = lower value 1.01

From PubChem BioAssay AID1159580 (chemical genetic matrix, 2015)
